# ± gives the standard deviation of the averaged measurements.
# Tests used:
# Assay in all cases: promoter activity interaction Z-score (Lux/OD deviation from empty-vector control); higher = stronger promoter induction by the compound
# [1] = test system: E. coli BW25113 ompFp lux reporter; conditions: 107.7 µg/ml
# How it was run: (§1)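 Reporter strains of E. coli BW25113 grew at 37°C in 40 µl LB Lennox in 384-well plates. Readings of OD600 and luminescence were taken every 30 min over 12 h, integrated over 0–8 h (wild type) or 1–9 h (deletion strains), and wells below 10% of the median growth value were excluded. Scores are Z-transformed residuals of growth-normalised luminescence from a fit against a control.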
# [2] = test system: E. coli BW25113 robp lux reporter
# How it was run: as §1
# [3] = test system: E. coli BW25113 soxSp lux reporter
# How it was run: as §1
# [4] = test system: E. coli BW25113 tolCp lux reporter
# How it was run: as §1
# [5] = 13.5 µg/ml, genetic background: wild type
# [6] = 13.5 µg/ml, genetic background: ΔmarA
# [7] = 13.5 µg/ml, genetic background: Δrob
# [8] = 13.5 µg/ml, genetic background: ΔsoxS
# [9] = 26.9 µg/ml, genetic background: wild type
# [10] = 26.9 µg/ml, genetic background: ΔmarA
# [11] = 26.9 µg/ml, genetic background: Δrob
# [12] = 26.9 µg/ml, genetic background: ΔsoxS
# [13] = 53.9 µg/ml, genetic background: wild type
# [14] = 53.9 µg/ml, genetic background: ΔmarA
# [15] = 53.9 µg/ml, genetic background: Δrob
# [16] = 53.9 µg/ml, genetic background: ΔsoxS
# [17] = 107.7 µg/ml, genetic background: wild type
# [18] = 107.7 µg/ml, genetic background: ΔmarA
# [19] = 107.7 µg/ml, genetic background: Δrob
# [20] = 107.7 µg/ml, genetic background: ΔsoxS
structure (smiles),measurement,setting,value
CC(=O)O[C@H]1C[C@@]2(C)[C@@H](C[C@@H](O)[C@H]3[C@@]4(C)CC[C@@H](O)[C@@H](C)[C@@H]4CC[C@@]32C)/C1=C(\CCC=C(C)C)C(=O)O [Fusidic acid],promoter activity interaction Z-score,[1]; genetic background: wild type,-1.9 ± 0.91
same,promoter activity interaction Z-score,[1]; genetic background: ΔmarA,-1.77 ± 0.15
same,promoter activity interaction Z-score,[1]; genetic background: Δrob,-2.39 ± 0.61
same,promoter activity interaction Z-score,[1]; genetic background: ΔsoxS,-1.36 ± 0.43
same,promoter activity interaction Z-score,[2]; [5],-0.978 ± 0.39
same,promoter activity interaction Z-score,[2]; [6],-0.301 ± 0.26
same,promoter activity interaction Z-score,[2]; [7],0.242 ± 0.41
same,promoter activity interaction Z-score,[2]; [8],-0.23 ± 0.61
same,promoter activity interaction Z-score,[2]; [9],-0.593 ± 0.31
same,promoter activity interaction Z-score,[2]; [10],-0.113 ± 0.0094
same,promoter activity interaction Z-score,[2]; [11],0.3 ± 0.32
same,promoter activity interaction Z-score,[2]; [12],0.424 ± 1.6
same,promoter activity interaction Z-score,[2]; [13],-1.1 ± 0.35
same,promoter activity interaction Z-score,[2]; [14],-0.572 ± 0.84
same,promoter activity interaction Z-score,[2]; [15],-0.82 ± 0.47
same,promoter activity interaction Z-score,[2]; [16],-0.24 ± 0.27
same,promoter activity interaction Z-score,[2]; [17],-2.27 ± 0.22
same,promoter activity interaction Z-score,[2]; [18],-1.34 ± 0.73
same,promoter activity interaction Z-score,[2]; [19],-1.46 ± 0.021
same,promoter activity interaction Z-score,[2]; [20],-1.76 ± 0.91
same,promoter activity interaction Z-score,[3]; [5],-0.189 ± 0.017
same,promoter activity interaction Z-score,[3]; [6],0.127 ± 0.11
same,promoter activity interaction Z-score,[3]; [7],0.138 ± 0.11
same,promoter activity interaction Z-score,[3]; [8],0.0742 ± 0.26
same,promoter activity interaction Z-score,[3]; [9],-0.0314 ± 0.05
same,promoter activity interaction Z-score,[3]; [10],0.331 ± 0.089
same,promoter activity interaction Z-score,[3]; [11],0.221 ± 0.14
same,promoter activity interaction Z-score,[3]; [12],0.0543 ± 0.37
same,promoter activity interaction Z-score,[3]; [13],0.0312 ± 0.095
same,promoter activity interaction Z-score,[3]; [14],0.0894 ± 0.086
same,promoter activity interaction Z-score,[3]; [15],0.0824 ± 0.045
same,promoter activity interaction Z-score,[3]; [16],0.2418 ± 0.00036
same,promoter activity interaction Z-score,[3]; [17],0.133 ± 0.093
same,promoter activity interaction Z-score,[3]; [18],0.303 ± 0.013
same,promoter activity interaction Z-score,[3]; [19],0.683 ± 0.014
same,promoter activity interaction Z-score,[3]; [20],1.13 ± 0.34
same,promoter activity interaction Z-score,[4]; [5],0.0553 ± 0.57
same,promoter activity interaction Z-score,[4]; [6],0.818 ± 0.39
same,promoter activity interaction Z-score,[4]; [7],0.166 ± 0.013
same,promoter activity interaction Z-score,[4]; [8],0.269 ± 0.96
same,promoter activity interaction Z-score,[4]; [9],-0.129 ± 0.34
same,promoter activity interaction Z-score,[4]; [10],0.688 ± 0.72
same,promoter activity interaction Z-score,[4]; [11],-0.187 ± 0.52
same,promoter activity interaction Z-score,[4]; [12],0.868 ± 0.14
same,promoter activity interaction Z-score,[4]; [13],0.388 ± 0.25
same,promoter activity interaction Z-score,[4]; [14],-0.396 ± 0.26
same,promoter activity interaction Z-score,[4]; [15],-0.151 ± 1.6
same,promoter activity interaction Z-score,[4]; [16],-0.374 ± 0.68
same,promoter activity interaction Z-score,[4]; [17],-1.44 ± 0.11
same,promoter activity interaction Z-score,[4]; [18],-0.24 ± 0.18
same,promoter activity interaction Z-score,[4]; [19],-0.656 ± 0.49
same,promoter activity interaction Z-score,[4]; [20],0.133 ± 0.45

# From the supplement of paper PMC12282887
